This is part of a sample that, as a whole, favours compounds with a hit. Of some 83,000 tested, about 20% had one in any assay.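 Compound tested at a single concentration for 48 hours in 96-well plates; a percent growth value below 10 was scored as active.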 Unmarked numbers belong to inactive results. Calls of active or inactive are those of the source.
Legend:
Assay in all cases: NCI-60 one-dose screen, 48 h (100 = growth as untreated, 0 = no growth, -100 = all killed)
RPMI-8226 leukemia = conditions: 10 µM unless noted
OVCAR-8 ovarian = conditions: 10 µM unless noted
OVCAR-5 ovarian = conditions: 10 µM unless noted
OVCAR-4 ovarian = conditions: 10 µM unless noted
SK-OV-3 ovarian = conditions: 10 µM unless noted
IGROV1 ovarian = conditions: 10 µM unless noted
OVCAR-3 ovarian = conditions: 10 µM unless noted
HS 578T breast = conditions: 10 µM unless noted
NCI/ADR-RES ovarian = conditions: 10 µM unless noted
T-47D breast = conditions: 10 µM unless noted
BT-549 breast = conditions: 10 µM unless noted
MDA-MB-435 melanoma = conditions: 10 µM unless noted
SW-620 colon = conditions: 10 µM unless noted
MCF7 breast = conditions: 10 µM
HCT-116 colon = conditions: 10 µM unless noted
HCC-2998 colon = conditions: 10 µM unless noted
KM12 colon = conditions: 10 µM unless noted

Row | SMILES | growth (RPMI-8226 leukemia) | growth (OVCAR-8 ovarian) | growth (OVCAR-5 ovarian) | growth (OVCAR-4 ovarian) [%] | growth (SK-OV-3 ovarian) | growth (IGROV1 ovarian) | growth (OVCAR-3 ovarian) | growth (HS 578T breast) | growth (NCI/ADR-RES ovarian) | growth (T-47D breast) [%] | growth (BT-549 breast) | growth (MDA-MB-435 melanoma) | growth (SW-620 colon) | growth (MCF7 breast) | growth (HCT-116 colon) | growth (HCC-2998 colon) | growth (KM12 colon)
1 | CCCCNc1nc(NC(C)(C)C)nc(NC(C)(C)C)n1 | 17.7% | 59.5% | 62% | 55.2 | 81.9% | 51.3% | 54.2% | 67.7% | 53.3% | 45.3 | 79.9% | 72% | 52.3% | 56% | 30.8% | 74.3% | 63.8%
2 | CCC1=C[C@]2(C3CC(=O)N(c4ccccc4)C3=O)CC(C(C)(C)C)C[C@@H]2[C@@H]2C(=O)N(c3ccccc3)C(=O)[C@H]12 (stereo partly specified) | 59.7% | 85.5% | 88.7% | 89.4 | 88.6% | 90.8% | 86% | 83% | 91.3% | 70.5 | 86.5% | 85.9% | 88.4% | 80.7% | 68.1% | 103% | 85.9%
3 | Nc1nonc1-n1nncc1-c1cccnc1 | 105% | 111% | 110% | 98.8 | 104% | 103% | 116% | 101% | 105% | 93.9 | 105% | 102% | 111% | 93.4% | 106% | 112% | 105%
4 | O=NN(Cc1cccnc1)C(=O)NC1CCCCC1 | 95.3% | 104% | 97.4% | 104 | 113% | 113% | 114% | 118% | 105% | 98.1 | 112% | 108% | 107% | 92.9% | 104% | 107% | 109%
5 | C#CCn1cc(C=C2C(=O)N(C)C(=O)N(C)C2=O)c2cc(Cl)ccc21 | 105% | 107% | 108% | 109 | 115% | 102% | 108% | 91.4% | 107% | 112 | 116% | 103% | 99.5% | 100% | 109% | 112% | 104%
6 | Cc1c(-c2noc(-c3ccc([N+](=O)[O-])cc3)n2)no[n+]1[O-] | 93.3% | 107% | 104% | 102 | 111% | 89.4% | 94.4% | 104% | 96.2% | 104 | 95.7% | 106% | 97.5% | 55.2% | 87.5% | 102% | 92.2%
7 | CCOC(=O)c1c(C=O)nc2ccccc2c1/C=C/c1ccc(Cl)cc1 | 85.7% | 104% | 101% | 85.6 | 95.1% | 80.9% | 98.6% | 90.6% | 103% | 86.2 | 99.6% | 101% | 103% | 78% | 82.4% | 110% | 96.1%
8 | Cc1ccc(C)c(-c2csc(Nc3ccc(C)c(C)c3)n2)c1 | 2.64% (active) | 54.5% | 94% | 54.5 | 77.8% | 81% | 67.4% | 57.9% | 54.2% | 39.3 | 64.6% | -58.3% (active) | -33% (active) | -30.3% (active) | 3.25% (active) | 27.6% | 59.5%
9 | O=C1OC(c2ccccc2)(c2ccccc2)c2ccsc21 | 89.1% | 101% | 95.7% | 107 | 102% | 107% | 100% | 103% | 115% | 104 | 104% | 108% | 97.4% | 104% | 103% | 127% | 99.1%
10 | O=C(NC1CCN(Cc2ccccc2)CC1)c1cc(C(=O)NC2CCN(Cc3ccccc3)CC2)cc(C(=O)NC2CCN(Cc3ccccc3)CC2)c1 | 56.4% | 91.9% | 112% | 60.5 | 79.8% | -33.7% (active) | 87% | 79.6% | 82.1% | 72.5 | 70.5% | 70.4% | 84.6% | 57.3% | 66.1% | 107% | 90.8%
11 | Cn1c(C(=O)c2cccc3ccccc23)nc2ccccc21 | 17.6% | -1.81% (active) | 49% | 19.9 | 22% | -6.8% (active) | 29.6% | 45.7% | 4.01% (active) | 17 | 13% | 17.4% | 22.4% | 15.6% | 22.7% | 6.79% (active) | 25.9%
12 | COc1ccc(Cn2c(Br)c3c(c2-c2cc(OC)c(OC)c(OC)c2)CCc2sc(NC(=O)c4ccc(OC)cc4)nc2-3)cc1 | 81.7% | 96% | 102% | 93.3 | 108% | 79.2% | 92.7% | 83.7% | 89.2% | 77.3 | 96.1% | 99.5% | 96.2% | 91.5% | 90.8% | 108% | 94.2%
13 | O=C(Nc1ccc(N2CCNCC2)cc1)c1[nH]ncc1Nc1ncnc2sc3c(c12)CCC3 | -40.6% (active) | -43.7% (active) | -88.1% (active) | 15.8 | -27.9% (active) | -9.21% (active) | -81.7% (active) | -54.8% (active) | -57.3% (active) | 20.4 | 0.151% (active) | -94.4% (active) | -83.1% (active) | -59% (active) | -85.4% (active) | -91.4% (active) | -82.4% (active)
14 | Nc1nc(N)c2c(n1)NC1(C=C(O)c3ccccc31)C1=C(N2)c2ccccc2C1=O (stereo unspecified) | 107% | 103% | 116% | 98.1 | 121% | 92.3% | 113% | 111% | 107% | 112 | 112% | 125% | 99.4% | 97.1% | 101% | 109% | 109%
15 | CCOC(=O)c1sc(-c2ccc(OS(=O)(=O)c3ccccc3[N+](=O)[O-])c(C=O)c2)nc1C | 37.2% | 56.5% | 73.6% | 33 | 117% | 3.88% (active) | 23.5% | 96.3% | 61.6% | 28.4 | 47.7% | 78.4% | 36.8% | 20.8% | 13.6% | 111% | 96.2%
16 | O=C(Nc1ccc(Cl)cc1)c1cc2ccccc2cc1OP(=O)(O)O | -10.1% (active) | 27.9% | 69.1% | 25 | 19% | -1.26% (active) | 10.7% | 32.9% | 16.6% | 25.4 | 11.7% | 15.8% | 42.3% | 54% | 10.8% | 47.9% | 56.2%
17 | COc1ccc(/C=C2\N=C(c3ccccc3)N(c3ccc(-c4nc5ccc(C)cc5s4)cc3)C2=O)cc1 | 69.3% | 92% | 84.7% | 64.6 | 94.2% | 58.6% | 72.2% | 102% | 93.6% | 54.1 | 92.8% | 86.9% | 101% | 77.1% | 85.9% | 96% | 72.1%
18 | COC(=O)C1(C)COP(=O)(Nc2ccc(OC)cc2)OC1 (stereo unspecified) | 97.7% | 101% | 108% | 108 | 108% | 108% | 107% | 106% | 99.5% | 93.1 | 98.4% | 105% | 108% | 99.5% | 95.3% | 94.1% | 103%
